VP16 counter = Gal4-VP16 reporter inhibition counter-screen; Drosophila S2 Gal4-VP16 UAS-luciferase, luminescence, 20 h; Potency, µM (top dose mostly 53.6 µM), for the others: at the top dose activity, negative = inhibition, hits mostly inhibitors; 3.5% of 310,000 active; AID 2546;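 note: Gal4-VP16 expression switched on by copper sulfate through the metallothionein promoter; nearly all actives have a fitted effect of over 50% in size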
Sfp inh = blocks B. subtilis Sfp PPTase activity | Q9F4F7 | Biochemical Sfp PPTase activity, qHTS | Potency, µM, for the others: largest response in the series, negative = inhibition, hits mostly inhibitors | 3.5% of 310,000 active | AID 1490;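 note: the enzyme is Sfp with the accession as filed and its product quenches rhodamine fluorescence; 0% = enzyme reaction without inhibitor and -100% = no enzyme wells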
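Sfp 15 nM + cpd, 15 min RT; start w/ rhodamine-CoA 5 uM, BHQ-2-YbbR 12.5 uM (final); 50 mM Hepes pH 7.6, 10 mM MgCl2, 0.01% NP-40, 0.01% BSA; read 525/598 nm at 0 and 30 min.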
PLK1 PBD block = PLK1 (human) polo-box domain binding inhibition | P53350 | Plk1 PBD binding of FITC phosphopeptide, fluorescence polarization | Potency, µM, inactives show max response, negative = inhibition, hits mostly inhibitors | 2.8% of 360,000 active; note: series mostly up to about 57 µM; nearly all actives have a fitted effect of over 65% in size
ALDH1A1 inh = ALDH1A1 (human) enzyme inhibition; P00352; Purified ALDH1A1, NADH fluorescence, propionaldehyde substrate; Potency, µM (series often up to 75.3 µM), inactives show at the top dose activity, negative = inhibition, actives largely listed as inhibitors; 7.3% of 220,000 active; active = well fitted inhibition curve with a large enough effect, not every such curve was filed as active; inconclusive = small, poorly fitted or top-dose-only effect, or another doubt; inactive = no such curve, though single readings can be large or run the other way;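 note: plate controls were no enzyme wells and a reference inhibitor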
RORg inh = inhibitors of mouse ROR gamma transcriptional activity; Drosophila S2 Gal4-RORgamma UAS-luciferase reporter, 20 h; P51450; 5.4% of 310,000 active; Potency, µM (series often up to 53.6 µM), for inactives: top-dose activity change, negative = inhibition, usual class: inhibitors; AID 2551; note: nearly all actives have a fitted effect of over 60% in size
Target sequence (P51450 whole entry, looked up, the tested form may be a part): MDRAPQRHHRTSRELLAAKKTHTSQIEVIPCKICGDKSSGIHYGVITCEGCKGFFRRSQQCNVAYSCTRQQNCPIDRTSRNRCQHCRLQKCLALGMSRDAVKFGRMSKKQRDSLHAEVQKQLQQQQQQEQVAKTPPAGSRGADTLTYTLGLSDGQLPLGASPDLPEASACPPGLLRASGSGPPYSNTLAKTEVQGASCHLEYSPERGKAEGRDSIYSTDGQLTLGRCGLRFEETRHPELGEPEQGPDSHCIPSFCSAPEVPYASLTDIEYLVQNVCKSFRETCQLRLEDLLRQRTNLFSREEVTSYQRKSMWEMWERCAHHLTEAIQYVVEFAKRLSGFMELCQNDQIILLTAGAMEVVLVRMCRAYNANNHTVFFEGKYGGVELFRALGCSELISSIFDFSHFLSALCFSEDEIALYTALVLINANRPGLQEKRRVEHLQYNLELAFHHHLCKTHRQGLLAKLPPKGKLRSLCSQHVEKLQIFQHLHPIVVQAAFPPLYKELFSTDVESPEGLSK
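Stably transfected Drosophila Schneider cells are the test system, with ROR gamma fused to Gal4 and luciferase under UAS control; luminescence is read after 20 hr of 700 uM copper sulfate induction at ambient temperature.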
Active calls of the source: *; ? = inconclusive; / = not tested or not shown; ! = not confirmed by another sample; [ ] = dose if it differs, or a comment. Compounds with a hit are over-represented: about 12% of the library has one in this group of screens. Unless noted, calls come from the whole dose curve; as a rule, active = well fitted curve in the direction sought with a large enough effect; inconclusive = small, poorly fitted or top-dose-only effect, or another doubt; inactive = no such curve, though single readings can be large; an effect the other way counts as inactive or inconclusive. Unless noted, % is set by controls: 0 for no effect and ±100 for the full control effect; potency is the fitted concentration of half-maximal effect.

SMILES	VP16 counter	Sfp inh	PLK1 PBD block	ALDH1A1 inh	RORg inh
CCc1ccc(CNC(=O)CC2C(=O)NCCN2Cc2ccccc2F)nc1 (centres undefined)	?	14.9%	-10.0%	/	10µM*
O=C(CC1S/C(=N/N=C/C=C/c2ccccc2)NC1=O)Nc1ccc(Cl)c(Cl)c1 (centres undefined)	7.94µM*	-14.2%	-1.2%	-3.3%	5.62µM*
Cc1cc(/C=N/n2cnnc2)c(C)n1-c1ccc(OCc2ccc(Cl)cc2Cl)cc1	11.2µM*	35.5µM*	-6.4%	?	0.0%
Cc1ccc(S(=O)(=O)N2CCCCC2)cc1NC(=O)c1ccc(=O)[nH]c1	/	/	-16.7%	/	/
COc1cccc(NC(=S)N(CCCN2CCOCC2)C(C)c2cc3ccccc3o2)c1 (centres undefined)	?	0.4%	-0.4%	-9.0%	11.2µM*
O=C(NC(=S)Nc1ccc(Cl)cc1)c1ccccc1	?	-11.5%	-12.7%	15µM*	20µM*
Cc1ccc(OCC(=O)N(Cc2ccc(N(C)C)cc2)C2CCS(=O)(=O)C2)cc1C (centres undefined)	0.8%	1.6%	-23.8%	/	34.6%
COC(=O)CSc1nnc2n(-c3ccc(OC)cc3)c(=O)c3c4c(sc3n12)CCCCC4	1.2%	-9.0%	-9.0%	?	0.0%
COC(=O)c1cc(C)nc2c1c(C)nn2-c1ccccc1	/	/	5.4%	/	/
CC(=O)O[C@H]1C(=O)[C@@]2(C)C([C@H](OC(=O)c3ccccc3)[C@]3(O)C[C@H](OC(=O)[C@H](O)[C@@H](NC(=O)c4ccccc4)c4ccccc4)C(C)=C1C3(C)C)[C@]1(OC(C)=O)CO[C@@H]1C[C@H]2O (some centres undefined)	20µM*	22.4%	0.7%	/	?
O=C(Nc1nnc([C@@H]2C[C@H](O)[C@@H](CO)O2)s1)c1cccc2ccccc12	/	/	3.7%	/	/
CC(=O)Nc1cccc(-c2ccnc3c2CC(C)(C(=O)NCC2CC2)O3)c1 (centres undefined)	/	/	-5.7%	/	/
CC(=O)Nc1ccc(NC(=O)c2cccc(-c3cc4ccccc4oc3=O)c2)cc1	-6.8%	3.7%	10.7%	-1.5%	?
CCOC(=O)C1CCCCN1Cc1ccc(F)c(Br)c1 (centres undefined)	11.0%	63.1µM*	-8.3%	?	2.7%
CC(=O)Sc1nc(-c2ccccc2)[nH]c1S(=O)(=O)c1ccc(C)cc1	10.3%	2.51µM*	2.99µM*	6.9%	-15.3%
O=C(CCCN1C(=O)S/C(=C/C=C/c2ccccc2)C1=O)Nc1ccc(C(=O)O)cc1	-5.6%	13.8%	29.9µM*	/	-27.8%
COc1cc2[nH]c(=S)n(Cc3ccco3)c(=O)c2cc1OC	?	-29.2%	-6.5%	0.794µM*	11.2µM*
CNc1nc(Sc2cccc(C(F)(F)F)c2)cc(C(F)(F)F)n1	-0.8%	12.7%	-7.3%	-3.8%	-0.6%
CCc1ccc(/C=N/n2c(C3CCCCC3)n[nH]c2=S)cc1	8.91µM*	?	?	/	3.55µM*
COc1ccc(C2=Nc3ccccc3N(C(=O)c3ccc(C(F)(F)F)cc3)C2C(=O)Nc2ccc3c(c2)OCCO3)cc1 (centres undefined)	/	/	-10.2%	/	/
COC(=O)[C@@]12C[C@@H](CC(=O)NCCC(C)C)C(=O)N(Cc3ccc4c(c3)OCO4)C1=CCC(C)(C)C2	/	/	7.0%	/	/
COc1cc(CC(=O)O)ccc1O	-2.8%	-11.6%	-20.9%	25.1µM*!	0.0%
CC(Oc1cc(F)ccc1[N+](=O)[O-])C(=O)N(C)CC(=O)Nc1ccccc1C(F)(F)F (centres undefined)	-2.5%	10.6%	-8.7%	4.8%	2.4%
O=C(CSc1nnc(-c2cccnc2)n1Cc1ccccc1)NCc1ccco1	-3.4%	-6.1%	-13.4%	-2.1%	-5.2%
CCOc1ccc(S(=O)(=O)NCc2ccncc2)cc1	1.5%	10.7%	-1.8%	?	0.0%
SMILES	VP16 counter	Sfp inh	PLK1 PBD block	ALDH1A1 inh	RORg inh
C/C(Cc1ccccc1)=N\NC(=O)CCCCCC(=O)N/N=C(\C)Cc1ccccc1	-10.2%	-11.1%	-2.1%	11.2µM*	-3.3%
Cc1ccc(S(=O)(=O)N(C)C[C@H]2Oc3ncc(Br)cc3C(=O)N([C@H](C)CO)C[C@@H]2C)cc1	/	/	-20.2%	/	/
COc1ccc(-c2nc3c(c4c2C[C@H](c2ccccc2)OC4)CN(C(=O)Cc2cccs2)CC3)c(C)c1	/	-3.4%	/	3.98µM*	/
CC(C)(C)c1cc(NC(=O)C2(C)CCN2C(=O)C2(c3ccccc3)CCCC2)no1 (centres undefined)	/	/	3.5%	/	/
CCOC(=O)CCCc1sc(N)nc1-c1[nH]c(=O)[nH]c1C	?	22.4µM*	?	12.6µM*	-0.8%
CCc1ccc(CN(C)Cc2nc(-c3cccc(Cl)c3)no2)nc1	-1.0%	-2.0%	-28.0%	5.1%	?
CCCC[C@]12Cc3cc(C#N)ccc3C(O1)c1c(c3cc(F)ccc3oc1=O)O2	-5.8%[10 µM]	4.0%	/	/	-6.4%[10 µM]
Cc1ccc(N2C(=O)N(CC(=O)Nc3ccc(C)c(C)c3)C(=O)C2C)cc1 (centres undefined)	/	/	-1.8%	/	/
COc1cccc(NC(=O)CSc2nnc(-c3ccc(C)cc3)o2)c1	12.6µM*	7.8%	2.9%	12.7%	?
CCOC(=O)CCN1C(=O)[C@H]2[C@H]3[C@H](O)[C@H](O)C/C(=N/NC(=O)OCC)[C@H]3CC[C@@H]2C1=O	3.1%[10 µM]	12.9%	/	5.0%[13.5 µM]	-20.8%[10 µM]
CSc1nnc(-c2cc3c(s2)-c2ccccc2CC3)o1	-30.0%	17.8µM*	-0.5%	?	1.26µM*
CCN1C(C)=C(C(=O)OC)C(c2ccccc2)N2C(=O)[C@](O)(C(=O)OC)CC(C(C)=O)=C12 (some centres undefined)	-1.7%[10 µM]	14.9%	/	-1.4%[13.5 µM]	7.3%[10 µM]
CSCC[C@H](NC(=O)[C@H](CC(C)C)NC(=O)[C@H](CO)NC(=O)[C@H](CCC(=O)O)NC(=O)[C@H](CC(C)C)NC(=O)[C@H](Cc1ccc(O)cc1)NC(=O)[C@H](CCCCN)NC(=O)[C@H](CCCCN)NC(=O)[C@H](C)NC(=O)[C@H](CO)NC(=O)[C@H](CC(C)C)NC(=O)[C@H](CCC(N)=O)NC(=O)CNC(=O)[C@H](CC(C)C)NC(=O)[C@H](CC(C)C)NC(=O)[C@H](CCCCN)NC(=O)[C@H](CO)NC(=O)[C@H](Cc1ccccc1)NC(=O)[C@H](CC(=O)O)NC(=O)[C@H](CO)NC(=O)[C@@H](NC(=O)[C@H](Cc1ccccc1)NC(=O)[C@@H](NC(=O)CNC(=O)[C@H](CC(=O)O)NC(=O)[C@H](C)NC(=O)[C@@H](N)Cc1cnc[nH]1)C(C)C)[C@@H](C)O)C(N)=O	-2.0%	-0.4%	/	/	-4.5%
COc1ccc(S(=O)(=O)Nc2ccc(O)c3ccccc23)cc1	-5.6%	-3.8%	26.7µM*	?	0.0%
C/C(=C\C(=O)c1ccc(Cl)cc1Cl)N(C)C	?	11.6%	-3.0%	5.62µM*	15.8µM*
COc1ccc(NC(=S)NCCc2c[nH]c3ccccc23)cc1	12.6µM*	18.3%	-2.4%	-8.3%	14.1µM*
O=C1C(=O)N(Cc2cccnc2)C(c2ccccn2)/C1=C(/O)c1ccccc1 (centres undefined)	-3.1%	4.4%	-0.7%	-3.3%	0.447µM*
O=C(c1cc(C(F)(F)F)cc(C(F)(F)F)c1)N1CCC[C@@]2(CCN(c3ccccc3)C2)C1	-7.3%	21.4%	/	-6.1%	1.0%
Cc1ccc(C(=O)NNC(=O)CNc2cccc(Cl)c2)cc1	4.5%	7.5%	0.6%	7.3%	7.2%
CCCCOCCCNC(=O)C[C@@H]1C[C@@]2(C(=O)OCC)CCCC=C2N(Cc2ccco2)C1=O	/	/	-0.3%	/	/
Cc1cc(C)c(-n2c(SCCS(=O)(=O)c3ccc(F)cc3)n[nH]c2=O)c(C)c1	2.6%	14.3%	-25.4%	14.1µM*	-16.1%
CO[C@@H]1COC(=O)[C@@H](CCSC)NC(=O)C/C=C\[C@@H](C)COC(=O)[C@H](C)NC(=O)C/C=C\[C@H]1C	-14.8%[10 µM]	23.3%	/	2.9%[13.5 µM]	-9.2%[10 µM]
COc1ccccc1-c1nn2c(C(F)(F)F)nnc2s1	-4.6%	15.7%	-8.6%	?	-1.7%
CC(=O)OCC1OC(C#CCCc2ccccc2)C=CC1OC(C)=O (centres undefined)	-1.9%[10 µM]	5.2%	/	?	17.4%[10 µM]

Screens: PubChem, National Center for Advancing Translational Sciences (NCATS)
